CYP2C9 inh = inhibitors of human CYP2C9; P11712; CYP2C9 Supersomes, luciferin-H conversion, luminescence; inhibition, % at 5 µM; 96,000 compounds, 20% hits; AID 777;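 active = blocking of liver enzyme CYP2C9 beyond about 50% at 5 µM, limit read from the data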
Measles CPE = protection of cells from measles virus | Measles virus-infected cells, CPE protection, absorbance | protection (pct of control), % at 4 µM | 140,000 compounds, 1.5% hits | AID 841; in the data active = protection mostly above about 24%, no sharp cut-off; inactive = mostly below about 26%
CYP2C9 act = increases human cytochrome P450 2C9 activity | P11712 | recombinant CYP2C9, luciferin-H conversion, luminescence; stronger effect = higher value; factor 1 = untreated enzyme, 0 = blocked | activation factor at 5 µM | 96,000 compounds, 1.4% hits | AID 1024;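 active = activation factor of 2 or more for CYP2C9 at a 5 µM dose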;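 also: 0 = sulfaphenazole-blocked wells and 1 = vehicle-only wells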
CYP2C19 inh = inhibitors of human CYP2C19. CYP2C19 Supersomes, luciferin-H EGE luminescence, 30 min. inhibition, % at 5 µM. 96,000 compounds, 21% hits. AID 778;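 active = CYP2C19 inhibition above a set limit at 5 µM in the primary screen, cut at about 50% in these data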;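 also: plate controls were negative control wells for no effect and 2.5 mM tranylcypromine positive control for full effect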
Target sequence (P33261 whole entry, looked up): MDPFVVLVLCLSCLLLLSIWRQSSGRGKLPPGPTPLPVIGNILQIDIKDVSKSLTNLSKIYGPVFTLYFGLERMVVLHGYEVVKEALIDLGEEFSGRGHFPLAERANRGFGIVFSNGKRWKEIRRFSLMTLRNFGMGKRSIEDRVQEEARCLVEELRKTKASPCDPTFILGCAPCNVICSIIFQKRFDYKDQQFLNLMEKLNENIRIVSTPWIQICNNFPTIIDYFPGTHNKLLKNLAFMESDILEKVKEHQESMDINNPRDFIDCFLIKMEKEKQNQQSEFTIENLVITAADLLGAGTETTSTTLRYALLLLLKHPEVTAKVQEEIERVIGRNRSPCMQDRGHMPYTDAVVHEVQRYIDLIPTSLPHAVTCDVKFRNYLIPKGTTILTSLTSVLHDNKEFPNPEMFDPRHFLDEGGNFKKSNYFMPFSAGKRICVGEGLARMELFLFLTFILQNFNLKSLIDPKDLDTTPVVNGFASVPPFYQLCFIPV
CYP2C19 act = activators of human cytochrome P450 2C19; P33261; recombinant CYP2C19, luciferin-H EGE luminescence; stronger effect = higher value; 0 = fully inhibited enzyme, 1 = untreated enzyme; activation factor at 5 µM; 96,000 tested, under 10 active;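 active = activation factor of at least 2 at 5 µM in the primary screen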;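 also: 0 = wells with 2.5 mM tranylcypromine and 1 = vehicle-only wells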
Numbers without * were called inactive; nt = not tested or not shown. Most compounds without a hit are left out; they make up all but 22% or so of the library.

SMILES	CYP2C9 inh	Measles CPE	CYP2C9 act	CYP2C19 inh	CYP2C19 act
Cc1ccccc1NC(=O)c1cccc(OCc2c(C)noc2C)c1	20	20	0.8	24	0.8
CC(=O)Nc1cccc(NC(=O)c2cc(C)on2)c1	nt	3	nt	nt	nt
COc1cc(/C=C2/N=C(C3CCCCC3)OC2=O)cc(OC)c1OC	62*	0	0.4	5	1
COc1ccc(C)cc1S(=O)(=O)N(CC(=O)O)c1ccc(F)cc1	28	9	0.7	0	1
COc1cccc(C2(CSc3nnc(-c4cc(OC)c(OC)c(OC)c4)o3)OCCO2)c1	-17	19	1.2	84*	0.2
C=CCn1c(CC#N)nnc1N1CCOCC1	-5	2	1	0	1
CCOC(=O)Nc1ccc2c(c1)N(C(=O)N(CC)CC)c1ccccc1CC2	nt	3	nt	nt	nt
CCOC(=O)COc1ccc(S(=O)(=O)c2ccc(OCC(=O)OCC)cc2)cc1	42	1	0.6	5	1
O=S(=O)(c1ccc(NCCc2c[nH]c3ccccc23)nc1)N1CCOCC1	28	6	0.7	51*	0.5
CCOc1ccc(CNC(=O)c2cc3oc4ccccc4c3n2C)cc1	52*	89*	0.5	23	0.8
CN(C)c1ccc(-c2ccncc2)cc1	50	nt	0.5	98*	0
O=C(Nc1ccccc1)c1cnc[nH]1	-4	17	1	-10	1.1
COc1ccc2oc(=O)c(-c3nc(C)cs3)cc2c1	55*	1	0.5	77*	0.2
CC1=C(C(=O)Nc2ccccc2)C(c2ccco2)C(C#N)=C(SCc2ccccc2)N1 (stereo not drawn)	96*	18	0	97*	0
Cc1onc(-c2c(F)cccc2Cl)c1C(=O)NCc1ccco1	15	2	0.8	32	0.7
CCN(CC)S(=O)(=O)c1cccc(C(=O)N2CCCCC2)c1	-14	15	1.1	-1	1
CC(C)OC(=O)C1CC=CCC1C(=O)Nc1ccc(Cl)cc1 (stereo not drawn)	52*	21	0.5	91*	0.1
COc1cc(C(=O)NC2CC3CCCC(C2)N3CC(=O)Nc2ccccc2)cc(OC)c1OC (stereo not drawn)	97*	14	0	81*	0.2
CCOC(=O)C(=O)Nc1nnc(C2CCCCC2)s1	1	4	1	-7	1.1
O=C(CN1C(=O)c2cccc3cccc1c23)N1CCN(Cc2ccc3c(c2)OCO3)CC1	nt	2	nt	nt	nt
C(=N\N1CCN(C2c3ccccc3-c3ccccc32)CC1)/c1ccccn1	27	0	0.7	7	0.9
O=C(COC(=O)c1ccc2c(c1)OCO2)NCc1ccc2c(c1)OCO2	-23	2	1.2	40	0.6
Cc1cc(C(=O)CSc2nnc(-c3cccc(F)c3)n2N)c(C)n1Cc1ccc2c(c1)OCO2	43	4	0.6	40	0.6
COc1cccc(CC(=O)Nc2nc(-c3cccnc3)cs2)c1	nt	16	nt	nt	nt
COc1ccc(N2CCN(S(=O)(=O)c3ccc(-n4cnnn4)c(C)c3)CC2)cc1	nt	7	nt	nt	nt
SMILES	CYP2C9 inh	Measles CPE	CYP2C9 act	CYP2C19 inh	CYP2C19 act
COc1cc(NC(=O)CSc2nnc(C)s2)cc(OC)c1	38	9	0.6	52*	0.5
O=C(Nc1ccc(-c2cn3ccccc3n2)cc1)c1ccco1	nt	16	nt	nt	nt
COCCN(C(=O)Cn1nnc2ccccc21)C(C(=O)NC1CCCCC1)c1ccc(OC)cc1OC (stereo not drawn)	nt	17	nt	nt	nt
Cn1c(CSc2nc3ccccc3s2)nnc1SCC(=O)NCCN1CCOCC1	-14	21	1.1	-19	1.2
CCc1nc(SCC(=O)NCc2ccco2)c2c3c(sc2n1)CCCC3	86*	11	0.1	63*	0.4
O=C(NC1CC2CCC(C1)N2Cc1nnnn1Cc1ccco1)NC12CC3CC(CC(C3)C1)C2 (stereo not drawn)	54*	25	0.5	71*	0.3
COCCn1c(SCC(=O)N2CCCc3ccccc32)nnc1-c1ccco1	-6	2	1.1	48	0.5
O=C(CSc1nc(O)cc(=O)[nH]1)N1CCCc2ccccc21	3	48*	1	9	0.9
CCOc1ccccc1NC=C1C(=O)OC(C)(C)OC1=O	-97	21	2*	17	0.8
CCCCOc1ccc(S(=O)(=O)NCc2csc(C)n2)cc1	30	27	0.7	41	0.6
c1ccc(Cn2nnnc2CN2CCN(c3ncccn3)CC2)cc1	93*	14	0.1	19	0.8
CC1(C)Cc2c(C#N)c(N3CCOCC3)nc(-c3ccccc3)c2CO1	nt	6	nt	nt	nt
C=C(C)Cn1c(C2CC(=O)N(c3ccccc3F)C2)nc2ccccc21 (stereo not drawn)	nt	11	nt	nt	nt
O=C(NCCCN1CCOCC1)Nc1ccc(Cc2ccc(NC(=O)NCCCN3CCOCC3)cc2)cc1	nt	5	nt	nt	nt
COc1ccc2c(c1)sc1nc(-c3ccccc3)cn12	92*	29	0.1	82*	0.2
N#Cc1c(N)nc2c(c1-c1ccncc1)CCCCC2	12	4	0.9	17	0.8
CN(C)c1nc(OCCOC(=O)c2ccccc2)nc(N(C)C)n1	70*	7	0.3	99*	0
Cc1cnc(C)c(N2CCC(C(=O)NC(C)c3cccs3)CC2)n1 (stereo not drawn)	-40	14	1.4	31	0.7
O=C(Nc1cccc(-c2cn3cccnc3n2)c1)c1ccco1	23	5	0.8	6	0.9
CC(C)CCNC(=O)CCn1nc(-c2ccccc2)ccc1=O	13	15	0.9	14	0.9
COc1ccccc1-n1cnc2cc(NC(=O)c3ccco3)ccc21	-6	2	1.1	65*	0.3
CCCc1ccc(-c2cc(NC(=O)CSc3n[nH]c(N)n3)n(-c3ccccc3)n2)cc1	58*	14	0.4	33	0.7
Cc1c(/C=C/C(=O)c2ccc(O)cc2)cnn1C	nt	42*	nt	nt	nt
COc1ccccc1OCc1nnc(SCC(=O)Nc2ccc(C)cc2)n1C	-104	14	2*	48	0.5
COC(=O)/C(=C(/F)Sc1cc(C)c(O)c(C)c1)C(F)(F)F	94*	2	0.1	82*	0.2
SMILES	CYP2C9 inh	Measles CPE	CYP2C9 act	CYP2C19 inh	CYP2C19 act
CCOC(=O)CCn1nnc(N)n1	31	13	0.7	11	0.9
CCCOc1ccccc1N/C(=N/c1nc(C)cc(C)n1)NC(=O)COc1ccc(OC)cc1	92*	5	0.1	90*	0.1
CC(C)(C)C(=O)N1CCN(c2ccc([N+](=O)[O-])c(-n3nc(-c4ccccc4)c4ccccc4c3=O)c2)CC1	nt	22	nt	nt	nt
O=C(NCCc1ccccc1)c1cnc2ccccn2c1=O	21	14	0.8	55*	0.5
COc1ccc(-c2cc(=O)oc3cc(OCc4nn[nH]n4)ccc23)cc1	76*	12	0.2	31	0.7
CN(C)c1nc(NCc2ccccc2)nc(SCC(=O)Nc2ccc(Cl)c(Cl)c2)n1	86*	9	0.1	48	0.5
Cc1cccc(NC(=S)N(C)C2(c3ccccc3Cl)CCCCC2=O)c1 (stereo not drawn)	68*	1	0.3	97*	0
CCOC(=O)c1[nH]c2ccc(OC)cc2c1NC(=S)N1CCN(c2cccc(Cl)c2)CC1	nt	10	nt	nt	nt

Screens: PubChem BioAssay, several laboratories
